Results published in PubChem BioAssay AID1159580 (chemical genetic matrix, 2015).
Screen size: about 5,500 compounds; about 2,000 (36%) were called active. Inconclusive results (about 18%) are left out. Cut-off read from the data, not from the text of the source: active = normalized growth mostly below about 0.91 (no sharp cut-off); inconclusive = no clear call, values can overlap the other calls; inactive = mostly above about 0.92. This is one part of the list.

Assay: chemical genetic growth profiling, strain panel (AID 1159580);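 note: tested at 20 µM; growth read once vehicle control cultures reached saturation at 30 °C; 1 = growth at the plate median or of vehicle wells; lower values mean less growth of the strain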
Details: S. cerevisiae deletion strains, growth OD
[1] = locus YAL040C, strain CLN3, active compounds read low
[2] = locus YCL061C, strain MRC1 (second series), active compounds read low
[3] = locus YDR363W, strain ESC2, active compounds read low
[4] = locus YER002W, strain NOP16, active compounds read low
[5] = locus YGR229C, strain SMI1, active compounds read low
[6] = locus YNL153C, strain GIM3, active compounds read low
[7] = locus YNL175C, strain NOP13, active compounds read low
[8] = locus YNL197C, strain WHI3, active compounds read low
[9] = locus YNL224C, strain SQS1, active compounds read low
[10] = locus YOR083W, strain WHI5 (second series), active compounds read low
[11] = locus YPL241C, strain CIN2, active compounds read low

Measured: normalized growth

CCc1c(C(=O)OC)ncc2[nH]c3cc(OC)c(OC)cc3c12
inactive: [1] 0.994 | [2] 0.994 | locus YDR150W, strain NUM1, active compounds read low 0.995 | [3] 1 | [4] 0.99 | [5] 1.05 | locus YJR075W, strain HOC1, active compounds read low 0.99 | locus YMR307W, strain GAS1, active compounds read low 1.01 | [6] 0.984 | [7] 0.998 | [8] 0.992 | [9] 1.02 | [10] 1 | [11] 0.999

CNCC[C@@H](Oc1ccccc1)c1ccccc1
inactive: locus YAL021C, strain ccr4, active compounds read low 0.976 | locus YAL026C, strain drs2, active compounds read low 0.961 | locus YAL030W, strain snc1, active compounds read low 0.947 | locus YBL061C, strain skt5, active compounds read low 0.98 | locus YBR009C, strain hhf1, active compounds read low 0.974 | locus YBR023C, strain chs3, active compounds read low 0.979 | locus YBR171W, strain sec66, active compounds read low 0.979 | locus YBR231C, strain swc5, active compounds read low 0.984 | locus YBR279W, strain paf1, active compounds read low 0.982 | locus YCL011C, strain gbp2, active compounds read low 0.975 | locus YCL016C, strain dcc1, active compounds read low 0.979 | locus YCL061C, strain MRC1, active compounds read low 0.982 | locus YCL069W, strain vba3, active compounds read low 0.978 | locus YCR088W, strain abp1, active compounds read low 0.983 | locus YDL005C, strain med2, active compounds read low 0.983 | locus YDL040C, strain nat1, active compounds read low 0.988 | locus YDR001C, strain nth1, active compounds read low 0.974 | locus YDR069C, strain doa4, active compounds read low 0.965 | locus YDR137W, strain rgp1, active compounds read low 1.02 | locus YDR159W, strain sac3, active compounds read low 0.944 | locus YDR195W, strain ref2 0.972 | locus YDR297W, strain sur2, active compounds read low 0.98 | locus YDR334W, strain swr1, active compounds read low 0.951 | locus YDR335W, strain msn5, active compounds read low 0.965 | locus YDR392W, strain spt3, active compounds read low 0.975 | locus YEL003W, strain gim4, active compounds read low 0.973 | locus YEL037C, strain rad23, active compounds read low 0.988 | locus YEL061C, strain CIN8 (second series), active compounds read low 0.988 | locus YER015W, strain faa2, active compounds read low 0.961 | locus YER016W, strain bim1, active compounds read low 0.978 | locus YER111C, strain swi4, active compounds read low 0.981 | locus YER155C, strain BEM2 (second series), active compounds read low 0.978 | locus YFR010W, strain ubp6, active compounds read low 0.964 | locus YGL167C, strain pmr1, active compounds read low 0.977 | locus YGL173C, strain kem1, active compounds read low 0.954 | locus YGL227W, strain vid30, active compounds read low 0.97 | locus YGL240W, strain doc1, active compounds read low 0.96 | locus YGL253W, strain hxk2, active compounds read low 0.984 | locus YHR013C, strain ard1, active compounds read low 0.973 | locus YHR027C, strain rpn1, active compounds read low 0.946 | locus YHR030C, strain SLT2, active compounds read low 1.01 | locus YHR079C, strain IRE1, active compounds read low 0.995 | locus YHR142W, strain chs7, active compounds read low 0.973 | locus YJL092W, strain hpr5, active compounds read low 0.984 | locus YJL095W, strain BCK1 (second series), active compounds read low 0.971 | locus YJL095W, strain BCK1, active compounds read low 0.996 | locus YJL115W, strain asf1, active compounds read low 0.957 | locus YJL129C, strain trk1, active compounds read low 0.99 | locus YJL154C, strain vps35, active compounds read low 0.97 | locus YJL164C, strain tpk1, active compounds read low 0.987 | locus YJL166W, strain qcr8, active compounds read low 0.976 | locus YJL187C, strain SWE1, active compounds read low 0.98 | locus YJR066W, strain TOR1, active compounds read low 0.946 | locus YKL160W, strain elf1, active compounds read low 0.989 | locus YKR026C, strain gcn3, active compounds read low 0.977 | locus YKR091W, strain srl3, active compounds read low 0.988 | locus YLL001W, strain dnm1, active compounds read low 0.988 | locus YLL026W, active compounds read low 0.97 | locus YLL041C, strain sdh2, active compounds read low 0.968 | locus YLR027C, strain aat2, active compounds read low 0.962 | locus YLR113W, strain HOG1, active compounds read low 0.965 | locus YLR221C, strain rsa3, active compounds read low 0.976 | locus YLR258W, strain gsy2, active compounds read low 0.981 | locus YLR262C, strain YPT6 (second series), active compounds read low 0.982 | locus YLR320W, strain mms22, active compounds read low 0.989 | locus YLR342W, strain FKS1, active compounds read low 0.976 | locus YLR357W, strain rsc2, active compounds read low 1.01 | locus YLR370C, strain arc18, active compounds read low 0.981 | locus YLR384C, strain iki3, active compounds read low 0.972 | locus YML120C, strain ndi1, active compounds read low 0.983 | locus YMR058W, strain fet3, active compounds read low 0.981 | locus YMR125W, strain sto1, active compounds read low 0.979 | locus YMR129W, active compounds read low 0.991 | locus YMR205C, strain PFK2, active compounds read low 0.958 | locus YMR231W, strain pep5, active compounds read low 0.984 | locus YNL071W, strain lat1, active compounds read low 0.993 | locus YNL183C, strain NPR1, active compounds read low 0.958 | locus YNL209W, strain ssb2, active compounds read low 0.948 | locus YNL248C, strain rpa49, active compounds read low 0.974 | locus YNL322C, strain KRE1 (second series), active compounds read low 0.978 | locus YNR049C, strain mso1, active compounds read low 0.969 | locus YOR001W, strain rrp6, active compounds read low 0.972 | locus YOR070C, strain gyp1, active compounds read low 0.989 | locus YOR080W, strain dia2, active compounds read low 0.973 | locus YOR083W, strain WHI5, active compounds read low 0.981 | locus YOR106W, strain vam3, active compounds read low 0.972 | locus YOR231W, strain MKK1, active compounds read low 1.01 | locus YOR265W, strain rbl2, active compounds read low 0.98 | locus YOR270C, strain vph1, active compounds read low 1.01 | locus YOR290C, strain snf2, active compounds read low 0.974 | locus YPL051W, strain arl3, active compounds read low 0.994 | locus YPL078C, strain atp4, active compounds read low 0.984 | locus YPL106C, strain sse1, active compounds read low 0.924 | locus YPL240C, strain hsp82, active compounds read low 0.976 | locus YPL256C, strain CLN2, active compounds read low 0.992

NC(=O)CNCCC(c1ccccc1)c1ccccc1
inactive: [1] 0.962 | [2] 0.987 | [3] 0.965 | [4] 0.969 | locus YGR078C, strain PAC10, active compounds read low 0.993 | [5] 0.895 | [6] 1.04 | [7] 0.993 | [8] 1.01 | [9] 0.991 | [10] 1.03 | [11] 0.984
